Data on 26 compounds can be found in PubChem BioAssay AID1359 (The Scripps Research Institute Molecular Screening Center, 2008).

SMILES strings stand for the structures. Among all 220,000 compounds or so, about 970 (0.44%) were called active. What follows is part of a selection rich in actives, with near analogues and random picks from the rest. Unmarked numbers belong to inactive results. Cut-off read from the data, not from the text of the source: active = activation above about 27%; inactive = the rest.

Sequence of Neuropeptide Y receptor type 2 (Homo sapiens) (P49146 whole entry, looked up): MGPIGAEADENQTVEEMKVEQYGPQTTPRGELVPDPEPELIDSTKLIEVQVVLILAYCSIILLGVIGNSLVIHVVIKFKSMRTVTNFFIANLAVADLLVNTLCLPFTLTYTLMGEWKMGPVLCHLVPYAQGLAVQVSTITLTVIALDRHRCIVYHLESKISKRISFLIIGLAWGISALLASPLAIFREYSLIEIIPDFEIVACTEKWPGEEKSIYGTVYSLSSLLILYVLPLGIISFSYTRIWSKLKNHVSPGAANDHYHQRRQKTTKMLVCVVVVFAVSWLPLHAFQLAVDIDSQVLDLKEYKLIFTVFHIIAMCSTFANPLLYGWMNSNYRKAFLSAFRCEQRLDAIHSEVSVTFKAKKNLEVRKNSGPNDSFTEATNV

The experiment addresses Neuropeptide Y receptor type 2 (Homo sapiens) (UniProt P49146). The experiment in a line: NPY-Y2 potentiators or agonists, primary screen, cell-based (AID 1359).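 Note: cells stimulated with NPY near EC25 plus isoproterenol at EC100; 0% = vehicle plus submaximal agonist and 100% = vehicle plus saturating agonist.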 The conditions noted are these: cells expressing NPY-Y2, potentiator/agonist read-out; at 3.6 µM; active compounds read high.
Turning to `Cc1ccccc1/[N+]([O-])=C/c1ccncc1`, the activation is -7.27%. The value for `O=C(c1ccc(F)cc1)n1c(=S)nc2ccccn21` was 3.79%. For the compound `CCOC(=O)c1c(NC(=O)C2CCN(S(=O)(=O)c3ccc(Cl)cc3)CC2)sc2c1CCCC2`, the activation was -5.8%. For `CC(O)CNCCOc1cccc(Oc2ccccc2)c1` (stereo unspecified), the activation is -22.6%. Under `CCS(=O)(=O)N1CCCC(C(=O)NCc2ccc(C)cc2)C1` (stereo unspecified) stands 13%; under `CC1CCc2sc(C(=O)N/N=C/C3CCCCC3)cc2C1` (stereo unspecified), 4.14%. The value for `C/C(=N\NS(=O)(=O)c1ccc(Br)cc1)c1cccs1` was 2.42%; that for `CSc1ccc(NC(=O)/C=C/C(=O)O)cc1` was -0.23%.

Consider `COc1ccc2c(c1)c1ncn(Cc3ccccn3)c(=O)c1n2C`, for which the activation is -3.5%.

Consider `CN(C)c1ccc(CNC2C3CC4CC(C3)CC2C4)cc1` (stereo unspecified), for which the activation is 31.8% (active).

Take `Cc1cc(C)c(NC(=O)C[N+](C)(C)CC(O)COc2cccc3ccccc23)c(C)c1` (stereo unspecified): the activation was 71.5% (active). The value for `C1CC1Cc1noc(CN2CCN(CC3CC3)CC2)n1` was -4.58%; that for `CCCCc1cc2c(s1)CCCC/C2=N/O` was 5.62%. Under `CC(=O)c1ccc2c(c1)OCCOCCOc1ccc(C(C)=O)cc1OCCOCCO2` stands 43.3% (active).

In the case of `CCOC(=O)CSc1nccc(N(C)C)c1C#N`, the activation was -3.41%. The value for `CSc1nnc(SCc2nc3sc(C(=O)O)c(C)c3c(=O)[nH]2)s1` was 1.67%; that for `CN(C)CCNC(CC(=O)Nc1ccc(Cl)c(Cl)c1)C(=O)O` (stereo unspecified) was 4.29%; that for `C#CCOCCOCCOCCNc1nc(N2CCN(C(=O)C(Cc3ccc(O)cc3)n3cc(C(N)CC(C)C)nn3)CC2)nc(N2CCN(C(=O)C(Cc3ccc(O)cc3)n3cc(C(N)C(C)CC)nn3)CC2)n1` (stereo unspecified) was -7.8%. Under `COC(=O)c1ccc(COc2ccc(/C=N/NC(=O)C(=O)Nc3ccc(OC)cc3)cc2OC)o1` stands -3.63%; under `CN(C)Cc1c(O)ccc2occ(C(O)c3ccccc3)c12` (stereo unspecified), 92.7% (active). Consider `COc1cc(NC(=S)NCc2ccc(S(N)(=O)=O)cc2)cc(OC)c1`, for which the activation is 4.03%. With `OC(COCc1ccco1)CN1CCN(c2ccccc2)CC1` (stereo unspecified), the activation is -8.6%. The value for `O=C(Nc1cccc(S(=O)(=O)N2CCCCC2)c1)c1ccc2c(c1)OCO2` was 1.87%; that for `Cc1cc(C)c(NC(=O)c2oc3ccccc3c2COc2ccccc2)c(C)c1` was -12.9%; that for `CCNS(=O)(=O)c1ccc(NC(=O)Nc2cccc(C(F)(F)F)c2)cc1` was 24.5%. Regarding `O=C(NCCCN1CCN(Cc2ccccc2)CC1)C1CCN(S(=O)(=O)N2CCCC2)CC1`, the activation is 17.2%.
